Measured values as given in PubChem BioAssay AID429 (Emory University Molecular Libraries Screening Center, 2006).
Hit rate of the full screen: of about 64,000 compounds, about 220 (0.34%) were called active. The entries come from a sample that favours actives as a whole. Unmarked numbers belong to inactive results.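 The calls were made as follows: active = inhibition above 50%; inactive = the rest.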

What follows are compounds tested against Heat shock protein HSP 90-alpha (Homo sapiens) (UniProt P07900) (assay: Hsp90 geldanamycin-site probe displacement – cell lysate, fluorescence polarization, NCI-N417 lysate, primary screen (AID 429;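 also: 0% = tracer plus lysate wells and 100% = tracer alone without lysate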)). Conditions: NCI-N417 lysate Hsp90, Cy3B-geldanamycin FP displacement; at 30 µM; active compounds read high.

Row | Compound | inhibition
1 | CCOC(=O)C1CCN(C(=O)COc2cc(C)c(Br)c(C)c2)CC1 | -0.95%
2 | CCCc1nc2ccccc2c(=O)n1NC(=O)c1c(O)c2ccccc2[nH]c1=O | -3.13%
3 | COc1ccccc1NC(=O)CSc1nnc(Cn2nnc(-c3ccccc3)n2)n1-c1ccccc1 | 2.15%
4 | CCCn1c(=O)c2[nH]c(-c3ccc(OCC(=O)NCCN)cc3)nc2n(CCC)c1=O | -4.59%
5 | O=c1cc(CSc2ccccn2)nc(N2CCN(c3ccccc3)CC2)[nH]1 | -2.49%
6 | Cc1ccc(C)c(NC(=O)C2CC(=O)N(C(C)C)C2)c1 (stereo not given) | -3.18%
7 | O=C(CCOc1ccccc1)NCc1ccccc1 | 2.46%
8 | O=S1(=O)CC(NCc2ccccc2)C(Nc2ccc(Cl)cc2)C1 (stereo not given) | 1.54%
9 | Cn1c(=O)[nH]c(=O)c2c1nc(Br)n2CCCCSc1nc2ccccc2o1 | 2.94%
10 | O=C(Nc1ccn(Cc2ccc(F)cc2)n1)c1ccncc1 | -2.29%
11 | O=C1c2oc3ccc(Br)cc3c(=O)c2C(c2cccc(F)c2)N1CCO (stereo not given) | -0.86%
12 | CS(=O)(=O)N1CCCC(C(=O)N2CCOCC2)C1 (stereo not given) | -0.69%
13 | CCC(=O)Nc1cccc(NC(=O)CSc2nnc(-c3ccc(NS(C)(=O)=O)cc3)n2C)c1 | -0.45%
14 | CC1CCN(Cc2nc3c(c(=O)n(C)c(=O)n3C)n2Cc2cccc3ccccc23)CC1 | -1.11%
15 | CCN(CC)C(=O)CSc1nnc(-c2ccc(S(=O)(=O)NCc3ccccc3Cl)cc2)o1 | 1.83%
16 | CCCCc1nc2ccccc2c(=O)n1NC(=O)c1c(O)c2cccc3c2n(c1=O)CC3 | -2.36%
17 | Cc1coc2c(O)cc3c(c12)OC1(N2CCCCC2)C(=O)NCCCC31 (stereo not given) | 96.8% (active)
18 | O=C(c1ccco1)N1CCN=C1SCc1cccc(Cl)c1 | -5.15%
19 | COc1ccc(-n2c(SCC(=O)NCc3cccs3)nnc2-c2ccoc2C)cc1 | -1.94%
20 | CCOc1ccccc1N(CC(=O)NC1CCCCC1)C(=O)CCCC(=O)Nc1ccccn1 | -0.59%
21 | O=C(CC1N=C2c3ccccc3N=C(SCc3ccccc3Cl)N2C1=O)NCc1ccco1 (stereo not given) | -7.5%
22 | CSCCC(NS(=O)(=O)/C=C/c1ccccc1)C(=O)N1CCC(C)CC1 (stereo not given) | 0.46%
23 | Nn1c(SCC(=O)NC(=O)NC2CCCC2)nnc1-c1ccccc1F | -5.58%
24 | CCOC(=O)C1=C(CC)Nc2ccccc2N=C1NC(=O)c1cccc(S(=O)(=O)N2CCCC2)c1 | -3.82%

Row | Compound | inhibition
25 | CCOC(=O)Nc1ccc2c(c1)N(C(=O)CN1CCN3CCCC3C1)c1ccccc1CC2 (stereo not given) | -6.22%
26 | CN(c1ccc(C(=O)NCCC2=CCCCC2)cc1)S(C)(=O)=O | -2.17%
27 | CN(C)c1cc(N)c2ccccc2n1 (tested in a mixture with another compound) | -9.07%
28 | O=C(Nc1nsc(-c2ccccc2)n1)c1ccncc1 | 1.14%
29 | CC(C)C(c1nnnn1C1CCCC1)N1CCN(c2ccccc2F)CC1 (stereo not given) | -0.85%
30 | Cc1ccc(C(=O)O)cc1S(=O)(=O)NCC1CCCO1 (stereo not given) | 77.4% (active)
31 | CC1CCCN(C(=O)c2ccc3c(c2)C(=O)N(CCC2=CCCCC2)C3=O)C1 (stereo not given) | -1.14%
32 | CN(C)c1nc(N)nc(CSc2nnnn2-c2cccc3ccccc23)n1 | -1.24%
33 | Cc1ccc(N2CCN(c3ccc(C)cc3)C2c2ccccn2)cc1 | 0.05%
34 | Cc1nn(-c2ccccc2)c(C)c1C(=O)OCC(=O)NC(=O)NC1CCCCC1 | -2.89%
35 | Oc1ccc(Cn2cc[nH]c2=S)cc1 | -2.1%
36 | CCc1ccc(N(CC)c2ncnc3nc[nH]c23)cc1 | -2.13%
37 | CC1Cc2ccccc2N1C(=O)CSc1nnc(-c2ccc(S(=O)(=O)N3CCCCC3)cc2)o1 (stereo not given) | -0.41%
38 | CC(C)(Oc1ccc(C2CC2(Cl)Cl)cc1)C(=O)O (stereo not given) | 1.49%
39 | Cc1ccc(NC(=O)CS(=O)CC(=O)N(c2ccccc2)C(C)C(=O)NC2CCCC2)cc1 (stereo not given) | -0.1%
40 | CCOc1ccc(N(CC(=O)NCc2ccc(OC)cc2)S(=O)(=O)c2c(C)noc2C)cc1 | -5.24%
41 | COc1ccc(-n2nc3c(c2NC(=O)Cc2cccc(C)c2)CS(=O)C3)cc1 (stereo not given) | -2.13%
42 | CCCC(C(=O)NCc1ccco1)N(C(=O)CNS(=O)(=O)c1ccccc1)C1CCCC1 (stereo not given) | -1.3%
43 | C=CCn1c(N)c(C(=O)OCC(C)C)c2nc3ccccc3nc21 | 65.5% (active)
44 | CS(=O)(=O)c1ccc2nc(NC(=O)CN3CCCCCC3)sc2c1 | -0.64%
45 | Cc1nn(-c2ccccc2)c(CC(C)(C)C(=O)O)c1C(=O)O | 0.74%
46 | O=C(CC1CCCCC1)Nc1c2c(nn1-c1ccc(F)cc1)CS(=O)(=O)C2 | -1.94%
47 | CCC/C(O)=C1\C(=O)CC(C)(C)CC1=Nc1ccccc1OC | -4.54%
48 | CCCn1cc(SCC(N)=O)c2ccccc21 | -4.04%

Row | Compound | inhibition
49 | Cc1ccnc(N2C(=O)c3ccccc3C2Nc2ccc3c(c2)OCCO3)c1 (stereo not given) | 1.75%
50 | CCCc1nc2ccccc2c(=O)n1/N=C/c1ccc(O)c(O)c1 | 70.7% (active)
51 | CSCC[C@H](NC(=O)NCCc1ccc(F)cc1)C(=O)O | -0.8%
52 | CCOc1ccc(CCNC(=O)C2CCN(c3ccc(N4CCOCC4)nn3)CC2)cc1OCC | -1.25%
53 | CC(C)C1C2=C(CC(C)(C)CC2=O)ON1c1ccccc1 (stereo not given) | -1.36%
54 | COC1(C2=NCCN2)COc2ccccc2O1 (stereo not given) | 1.52%
55 | O=S1(=O)CCN2C(=N1)SC1=C2CCN(Cc2ccccc2)C1 | 1.02%
56 | CCOc1ccccc1C1CC(c2ccccc2)Nc2nc(N)nn21 (stereo not given) | 0.5%
57 | CCCCCC(O)c1cccc(OCc2ccc3ccccc3n2)c1 (stereo not given) | 5.96%
58 | CCC(Sc1nncn1C)C(=O)Nc1nnc(-c2ccc(Cl)cc2)s1 (stereo not given) | -2.78%
59 | Cc1ccc(S(=O)(=O)N2CCCC2CO)cc1 (stereo not given) | -1.22%
60 | Cc1noc(C)c1S(=O)(=O)N(CC(=O)Nc1ccc2c(c1)OCCO2)c1ccc(C(C)C)cc1 | -1.54%
61 | O=C(CCC(=O)c1cccs1)NCc1ccccc1 | -2.27%
62 | Cc1ccc(-c2nnc(SC(C)C#N)n2N)cc1 (stereo not given) | 2.26%
63 | O=C(NCCN1CCOCC1)c1c(F)c(F)c(F)c(F)c1F | -0.16%
64 | CSCCC(Nc1nc2ccccc2s1)C(=O)O (stereo not given) | 2.67%
65 | Cc1noc(C)c1C(=O)NC(C)c1ccc2c(c1)OCO2 (stereo not given) | -9.41%
66 | O=C(Nn1cnc2ccccc2c1=O)c1ccc(F)cc1Cl | -2.64%
67 | Cc1cc(C(F)(F)F)n2ncc(-c3ccccc3)c2n1 | -3.41%
68 | CC1OC2C(OC1C)N(S(C)(=O)=O)CCN2S(C)(=O)=O (stereo not given) | -2.81%
69 | O=C(Nc1ccc(NC(=O)c2cccs2)cn1)c1ccco1 | -0.15%
70 | Cc1cc(C)c2nc(N3CCCC3)c(C#N)cc2c1 | 4.01%
71 | O=c1cc(-c2ccccc2)[nH]c2nc(Cl)ccc12 | -1.33%
72 | CCN(CC)S(=O)(=O)c1cccc(C(=O)Nc2cc(C)nn2-c2nc(C)cc(C)n2)c1 | -2.41%

Row | Compound | inhibition
73 | CCOC(=O)/C=c1\s/c(=C\c2ccccc2OC)c(=O)n1CC(=O)N1CCOCC1 | -5.13%
74 | Cc1nc2ccc(S(=O)(=O)NCC(=O)O)cc2s1 | -1.11%
75 | Oc1cc2c(cc1O)CN(C(=S)NCCc1ccc(Cl)cc1)CCC2 | 77.6% (active)
76 | Nc1cc(O)cc2cccnc12 | 150% (active)
77 | CCCCn1c(=S)[nH]c2ncccc2c1=O | -6.13%
78 | CCCC(=O)N(CCc1ccccc1)Cc1nc2ccccc2c(=O)[nH]1 | -3.96%
79 | COc1cc(C(=O)Nc2oc(-c3ccccc3)c(-c3ccccc3)c2C#N)cc(OC)c1OC | 1.74%
80 | O=C(Nc1nccs1)C1CCCN1S(=O)(=O)c1cccc2cccnc12 (stereo not given) | -1.15%
81 | CC(=O)N1CCC(C(=O)Nc2nc(-c3ccccc3)ns2)CC1 | -2.79%
82 | C=C(C)c1cccc(C(C)(C)NC(=O)N2CCN(c3ncccn3)CC2)c1 | 1.26%
83 | CC[C@@H]1Cc2cc(O)ccc2C2=C1c1ccc(O)cc1C[C@H]2CC | 14.4%
84 | O=C(NCCc1ccc(Cl)cc1)C1CC(=O)N(C2CCCCC2)C1 (stereo not given) | -0.35%
85 | COc1ccc(C(=O)NCc2cn3ccccc3n2)cc1 | 2.11%
86 | O=C1C=C(NCCNc2c(F)c(F)c(CO)c(F)c2F)CCC1 | -1.66%
87 | O=C(OCC(=O)c1cccs1)C1=COCCO1 | -6.24%
88 | Cc1cc(Cl)c(S(=O)(=O)NCC2CCCO2)cc1OCC(N)=O (stereo not given) | -4.41%
89 | COc1ccccc1Oc1ccc(S(=O)(=O)Nc2cccnc2)cc1 | -4.43%
90 | NC(=NC(=O)c1ccccc1)C1=C(O)CCC1=O | 0.78%
91 | O=C(CCc1ccccc1)Nc1ccc(NC(=O)C2CC2)nc1 | -2.83%
92 | COC(=O)Cc1csc(Nc2c(C)n(C)n(-c3ccccc3)c2=O)n1 | -1.47%
93 | CC1CC2C3CCC4=CC(=O)C=C[C@]4(C)[C@@]3(F)[C@@H](O)C[C@]2(C)[C@@]1(O)C(=O)CO (stereo not given in full) | 0.93%
94 | CCOc1cc(CO)ccc1OCC(=O)N1CCCCC1 | 1.83%
95 | Cc1cccn2c(=O)c3cc(C(=O)N4COCC4(C)C)n(C)c3nc12 | 0.48%
